What all share (type): functional
Assay [1] deals with Plasmodium falciparum. Briefly: GSK_TCMDC: Inhibition of Plasmodium falciparum 3D7 in whole red blood cells, using parasite LDH activity as an index of growth. Test compounds present at 2uM.
The subject of assay [2] is Plasmodium falciparum. Briefly: GSK_TCMDC: Inhibition of Plasmodium falciparum Dd2 in whole red blood cells, using parasite LDH activity as an index of growth. Test compounds present at 2uM.
The subject of a further assay is HepG2. Briefly: GSK_TCMDC: Percent inhibition of human HepG2 cell line. Test compounds present at 10uM.

As to `CC(C)(C)c1ccc(S(=O)(=O)Nc2ccccc2Cn2nc(N3CCNCC3)ccc2=O)cc1.O=C(O)C(F)(F)F`, the Inhibition in the assay with Plasmodium falciparum [1] is listed as 98%; in the assay with Plasmodium falciparum [2] it was 97%; in the assay on HepG2, 0%.

In the case of `O=C(Nc1ccccc1)Nc1ccc(-c2cccc(-c3nc4cc(C(F)(F)F)ccc4[nH]3)c2)cc1`, the Inhibition in the assay on Plasmodium falciparum [1] was 100%; with Plasmodium falciparum [2], 73%; in the assay on HepG2, 59%.

For the compound `Cl.N#CC1(CCCNCCc2ccc(O)cc2)CCCc2c(O)cccc21` (stereo not drawn), the values for the Inhibition in the assay on Plasmodium falciparum [1], with Plasmodium falciparum [2] and with HepG2 were 95%, 3% and 0%, respectively.

`CCCCC(=O)Nc1ccc(Nc2nc(C)cc(N3CCCC3)n2)cc1`: the Inhibition with Plasmodium falciparum [1] was determined as 100%; with Plasmodium falciparum [2], 67%; with HepG2 it was 38%.

As for `O=S(=O)(c1cc(Cl)ccc1Cl)N1CCCCC(c2ccc(C(F)(F)F)cc2)=N1`, the values for the Inhibition in the assay with Plasmodium falciparum [1], with Plasmodium falciparum [2] and in the assay with HepG2 were 87%, 68% and 15%, respectively.

`CN(C)CCN1CCN(CCCN2c3ccccc3Sc3ccc(C(F)(F)F)cc32)CC1.Cl`: the Inhibition in the assay on Plasmodium falciparum [1] stood at 99%; with Plasmodium falciparum [2], 61%; in the assay on HepG2, 98%.

Consider `Cn1nc(-c2ccc(NC(=O)Nc3ccc4ccccc4c3)c(F)c2)c2cnc(NCCN3CCOCC3)nc21.O=C(O)C(F)(F)F`, for which the Inhibition with Plasmodium falciparum [1] was found to be 93%; in the assay on Plasmodium falciparum [2] it was 3%; in the assay on HepG2, 62%.

Turning to `C=CCn1c(SCC(=O)Nc2cc(Cl)ccc2Cl)nc2sc(C)cc2c1=O`, the values for the Inhibition in the assay on Plasmodium falciparum [1], with Plasmodium falciparum [2] and with HepG2 were 97%, 96% and 8%, respectively.

In the case of `COc1ccc(OCC(=O)Nc2nc(-c3ccc(OC)cc3)c(C)s2)cc1`, the Inhibition is on record as 100% in the assay on Plasmodium falciparum [1], 87% in the assay on Plasmodium falciparum [2] and 0% in the assay on HepG2.

For the compound `Cl.O=C(/C=C/c1ccccc1F)NC1CCC(CCN2CCc3ccc(-c4cccnc4)cc3CC2)CC1` (stereo not drawn), the Inhibition is on record as 92% in the assay on Plasmodium falciparum [1], 5% with Plasmodium falciparum [2] and 34% with HepG2.

Turning to `CCCCCCOc1ccc(/C(N)=N\Cc2ccccc2)c2c1CCCC2.Cl`, the Inhibition with Plasmodium falciparum [1] is 96%; with Plasmodium falciparum [2], 35%; in the assay on HepG2, 62%.

Source of the values: ChEMBL document CHEMBL1157539, “Thousands of chemical starting points for antimalarial lead identification” (Nature, 2010).
